From PubChem BioAssay
“And” between values parts separate entries of the source, which are not always exact repeats. Identical values can stand only once. The source made the active and inactive calls.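 How the source made its calls, unless noted: active means mean z-score across replicates of 1.96 or higher in either the MELAS or the Rieske mutant cell line; inactive means the rest.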

Key:
[1] = MELAS cybrid and Rieske KO viability enhancers – cell-based, MELAS cybrids, Rieske KO mouse fibroblasts, CellTiter-Glo, primary screen (AID 1508586); conditions: low glucose;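 further: z relative to plate mean and SD of compound and empty wells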
[2] = blockers of cellular phospholipid synthesis – cell-based, LOPAC library, screen 4, primary screen (AID 1347384; call rule not given here); conditions: animal cells, phospholipid biosynthesis inhibition screen; at 10 µM
[3] = MELAS cybrid survival, CellTiter-Glo 48 h, stronger effect = higher value
[4] = Rieske KO mouse fibroblast survival, CellTiter-Glo 72 h

SMILES | z-score [1, 3] | z-score [1, 4] | outcome [2]
COC(=O)C1=C(C)NC(C)=C(C(=O)O[C@@H]2CCCN(Cc3ccccc3)C2)[C@@H]1c1cccc([N+](=O)[O-])c1 | 0.772 (inactive) | 0.352 | 
NC(N)=N/N=C/c1c(Cl)cccc1Cl | -0.136 (inactive) and 1.02 (inactive) | 0.531 and 1.03 | inactive
CC(=O)NS(=O)(=O)c1ccc(N)cc1 | -0.241 (inactive) and 0.341 (inactive) | -0.167 and 0.175 | 
CN(C)C(=O)Oc1cccc([N+](C)(C)C)c1 | 0.498 (inactive) and -0.72 (inactive) | 0.395 and -0.634 | inactive
CCc1oc2ccccc2c1C(=O)c1cc(Br)c(O)c(Br)c1 | -0.224 (inactive) and 0.135 (inactive) | -0.158 and -0.137 | 
COc1ccc(CN2CCN(C(c3ccc(F)cc3)c3ccc(F)cc3)CC2)c(OC)c1OC | -0.49 (inactive) and -0.685 and -0.348 (inactive) | -0.282 and 2.06 and 1.06 | 
C#CCN(C)Cc1ccccc1 | -0.298 (inactive) and 0.205 (inactive) | -0.334 and 0.464 | inactive
CCN(CC)CCNC(=O)c1cc(Cl)c(N)cc1OC | -1.13 (inactive) and 0.206 (inactive) and 0.37 (inactive) | -0.268 and 0.0241 and 0.87 | inactive
CN1CCC[C@@H]1CCO[C@](C)(c1ccccc1)c1ccc(Cl)cc1 | -0.745 (inactive) and -0.186 (inactive) | 0.0285 and -0.556 | 
O=C(CCCN1CCN(c2ccccn2)CC1)c1ccc(F)cc1 | -0.275 (inactive) and -0.83 (inactive) and 0.232 (inactive) | -0.169 and 0.0955 and 0.456 | 
